In ChEMBL document CHEMBL4513148, “CO-ADD screening of Stellenbosch University (South Africa) compounds” one finds Inhibition data, which are given here for six compounds.

As usually defined, the Inhibition is the drop in the measured response relative to a control, in per cent. Read a high Inhibition as strong suppression.

Screen size: about 23,000 compounds; about 30 (0.1%) showed an effect of 50% or more. The entries come from a sample that favours strong results as a whole. Entries with a potency or affinity are not part of this list.

For the assay, the system named is Pseudomonas aeruginosa. The following applies: Concentration 32 ug.mL-1; ASSAY_TEST Inhibition of Bacterial Growth; detection method Absorption (OD600); MEDIA CAMHB; plate type 384well; NBS; CORNING #3640; time 18 hr.
The compound `CC(C)(C)C(O)C(=O)NCCC(=O)NCCc1ccccc1` (stereo unspecified) displayed an Inhibition of 40.95%.
`CC(C)(COP(=O)(O)O)[C@@H](O)C(=O)NCCC(=O)NCCc1ccccc1` gave an Inhibition of 35.19%.
Regarding `CC(C)(CN)C(O)C(=O)NCCC(=O)NCCc1ccccc1` (stereo unspecified), the Inhibition is given as 51.6%.
`CC(CC(=O)NCCc1ccccc1)NC(=O)[C@H](O)C(C)(C)CO` (stereo partly specified) came in with an Inhibition of 72.5%.
The value for `CC(C)(CO)[C@@H](O)C(=O)N/C=C/C(=O)NCCc1ccccc1` was 39.92%; that for `CC(C)(CO)[C@@H](O)C(=O)NCCC(=S)NCCc1ccccc1` was 38.53%.
